{"source": "the supplement of paper PMC6555819"}
{"tested_on": "RARa homodimer (NR concentration 270 nM)", "assay": "PBM binding z-score (relative to random genomic background probes); higher = stronger binding; sequences stand for … in GC…GCGATTGACAGCGTAGAATGAAGG", "method_in_brief": "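Binding buffer was PBS pH 7.4 with 2% milk, 0.02% Triton X-100, 1 mM DTT, 0.2 mg/mL BSA and 0.4 mg/ml salmon testes DNA. In it, ligand-free nuclear receptor dimers were incubated 1 h on custom Agilent 4×180K protein-binding microarrays carrying double-stranded probes. Antibodies against each partner (one per run) detected binding, and z-scores were calculated against random background probes after regression normalization of scanned fluorescence.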"}
{"sequence": "TCTAGCAGGCCAGACGGTCACTCAAGAGGTACGG", "PBM binding z-score": -0.452}
{"sequence": "ACTATTAGTTGAAACGAGGGCAACCGATAGGTTG", "PBM binding z-score": 0.873}
{"sequence": "GCTGCTAGGTCAACTGATAGTCAGCTAAAGCTCG", "PBM binding z-score": -0.287}
{"sequence": "GCTAGCGGGCCATTTGGGTCACTCAATGACGGGC", "PBM binding z-score": -1.07}
{"sequence": "CCGACTGGGGCTTAAGGTTACCATAAGCCAGCCC", "PBM binding z-score": -0.504}
{"sequence": "CGAACGAGGGCATGTGTTGATAGCAAATGCCGAT", "PBM binding z-score": 0.149}
{"sequence": "CAAACTAGGTCAAGGGTCAAAGTCGAGCCAACCA", "PBM binding z-score": 1.84}
{"sequence": "AGAACGAGGGCAATGAGTTGATAGAACGGGTGGC", "PBM binding z-score": -0.124}
{"sequence": "ATCTCTATGTAAAGTTCAGTGAAAGATCGATAGA", "PBM binding z-score": 1.46}
{"sequence": "GCTTGTAGATCAAGGTTAAGAAAGACTAAGCTAA", "PBM binding z-score": -0.0899}
{"sequence": "GCTATTAGTTGAAGGGGCAACCGAATGATTCTCG", "PBM binding z-score": 0.778}
{"sequence": "AGTCAAAGTTCACTAGGTACCGTAAGATTCAGCT", "PBM binding z-score": 1.09}
{"sequence": "TAGCCTAGGTCAGATCGGGCCTGTATACGCTATA", "PBM binding z-score": -0.734}
{"sequence": "TCATATAGGTAAAGGTGTAAGTCGAACGATATGA", "PBM binding z-score": 0.411}
{"sequence": "GCGACTGGGGCATCAGCAGGTTACCATAACTTAA", "PBM binding z-score": -0.145}
{"sequence": "GCAGACAGGTGAAACGCAGGTAAATCAGGGTGGC", "PBM binding z-score": -0.404}
{"sequence": "CAAACTAGGTCACCGGAAGGTCAAAGTCCGCATG", "PBM binding z-score": 2.38}
{"sequence": "ACTATTAGTTGACTTAGGGTAACCGATACGACGC", "PBM binding z-score": 0.861}
